PubChem BioAssay
Measured potencies and affinities stand elsewhere. Results filed as inconclusive are left out. The source made the active and inactive calls.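 The calls were made as follows: active = signal-lowering compounds whose fitted half-maximal concentration is at or below twice the top tested dose in every run; inconclusive = runs disagree, flat 30 to 70% inhibition, or poor curve fit; inactive = the rest.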

Assay: CMV-driven luciferase expression suppression in HEK293 – cell-based, luminescence, dry powder, counter-screen for Pax8 inhibitor project, dose response (AID 743020);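 also: HEK293 cells stably expressing the CMV luciferase reporter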
Conditions: HEK293 CMV-luciferase reporter, SteadyGlo luminescence, 24 h; series mostly up to 35 µM; activity change, negative = inhibition: at the top concentration

Row | SMILES | activity change, negative = inhibition
1 | CCCCn1cnc2c(c(-c3ccccc3)c(-c3ccccc3)n2Cc2ccco2)c1=N | -14.6% (inactive)
2 | O=C(N/N=C/c1ccc(O)cc1)c1[nH]c2ccc(Br)cc2c1-c1ccccc1 | -9.09% (inactive)
3 | COC(=O)[C@@H]1Cc2c([nH]c3ccccc23)C(C)(C)N1C(=O)CCl | 3.25% (inactive)
4 | O=C(CCl)N=c1sccn1Cc1ccccc1Cl | 3.93% (inactive)
5 | COc1cccc(/C=N/NC(=O)c2ccc(N3CCCC3=O)cc2)c1 | -2.04% (inactive)
6 | Cc1ccc(S(=O)(=O)c2nc(S(=O)(=O)c3ccccc3)sc2N2CCN(C)CC2)cc1 | 18.9% (inactive)
7 | C[C@H]1CCCCO[C@@H](CN(C)Cc2ccc(C(F)(F)F)cc2)[C@@H](C)CN([C@@H](C)CO)C(=O)c2cc(NS(=O)(=O)c3ccc(Cl)cc3)ccc2O1 | -11.4% (inactive)
8 | N#Cc1ccc(NC(=O)COC(=O)C2CCC2)cc1 | -0.066% (inactive)
9 | O=C(Nc1ccc(F)cc1)c1nc(S(=O)(=O)Cc2ccccc2)ncc1Cl | -15.2% (inactive)
10 | CC(C)=CCC/C(C)=C/CNC(=O)C[C@H]1C[C@H](C(=O)N2CCOCC2)[C@@]2(C)c3[nH]c4ccc(Cl)cc4c3CCN2C1=O | -50.3% (inactive)
11 | Cc1ccc(C)c(N2CCN(C(=O)CCCCCn3c(=S)[nH]c4ccc(N5CCOCC5)cc4c3=O)CC2)c1 | -7.5% (inactive)
12 | COc1ccc(-c2ccc3c(c2)[C@H]2[C@H](CCN2S(=O)(=O)c2ccc(OC)cc2)[C@H](CO)N3C)cc1 | -1.05% [at 30 µM] (inactive)
13 | COc1ccc(C#Cc2ccc([C@@H]3[C@H](CO)N4CCCCN(C(=O)Nc5cccc(F)c5)C[C@@H]34)cc2)cc1 | -75.1% (inactive)
14 | Oc1ccc(C[C@H]2CNC(=S)N2CC2CCCN2C[C@H](Cc2ccccc2)N2C[C@H](Cc3ccc(O)cc3)N(CCc3ccccc3)C2=S)cc1 (some centres undefined) | -5.38% (inactive)
15 | Oc1ccc(/C=N\Nc2cc(N3CCOCC3)nc(N3CCOCC3)n2)c(O)c1 | 17.9% (inactive)
16 | O=C(Nc1ccc(Cl)cc1)Nc1ccc(N2CCCC2)c(S(=O)(=O)Nc2ccccc2Cl)c1 | -30.8% (inactive)
17 | C[C@H](CO)N1C[C@H](C)[C@@H](CN(C)Cc2ccncc2)Oc2ccc(NC(=O)Nc3ccc(C(F)(F)F)cc3)cc2CC1=O | 0.151% (inactive)
18 | O=C(C[C@@H]1C[C@H]2c3cc(NS(=O)(=O)c4ccc(F)cc4)ccc3O[C@H]2[C@@H](CO)O1)NCc1ccc(Oc2ccccc2)cc1 | -11.1% (inactive)
19 | FC(F)(F)c1nnc2c(Sc3ccc(Cl)cc3)nc3ccccc3n12 | 8.06% (inactive)
20 | C[C@@H]1CCCCO[C@@H](CN(C)Cc2ccc3c(c2)OCO3)[C@H](C)CN([C@@H](C)CO)C(=O)c2cc(NC(=O)Nc3ccc(C(F)(F)F)cc3)ccc2O1 | -0.657% (inactive)

Row | SMILES | activity change, negative = inhibition
21 | CN(C)N=Nc1nc[nH]c1C(N)=O | 13.3% (inactive)
22 | COC(C(=O)C(O)C(C)O)C1Cc2cc3cc(OC4CC(OC5CC(O)C(O)C(C)O5)C(O)C(C)O4)c(C)c(O)c3c(O)c2C(=O)C1OC1CC(OC2CC(OC3CC(O)C(OC)C(C)O3)C(O)C(C)O2)C(O)C(C)O1 (centres undefined) | 12.3% (inactive)
23 | O=C(NCC1CCCO1)C(=Cc1cccc([N+](=O)[O-])c1)C(=O)NCC1CCCO1 (centres undefined) | -5.24% (inactive)
24 | Cc1ccc(S(=O)(=O)CCC(=O)c2ccc(O)cc2O)cc1 | 6.1% (inactive)
25 | O=C(Nc1nc(-c2cccs2)c(-c2cccs2)s1)C1(c2ccccc2)CC1 | -1.66% (inactive)
26 | Cc1cccc(NC(=O)CC23CC4CC(C2)CC(n2nnc(C)n2)(C4)C3)c1 | 20.1% (inactive)
27 | Cc1ccc(S(=O)(=O)Nc2ccc3c(c2)C(=O)N([C@H](C)CO)C[C@H](C)[C@@H](CN(C)S(=O)(=O)c2ccc(C)cc2)OCCCC[C@H](C)O3)cc1 | -2.75% (inactive)
28 | CCCCNC(=O)C(Sc1ccccc1)c1ccccc1 (centres undefined) | 6.87% (inactive)
29 | O=C1/C(=C\c2ccc(Cl)c(Cl)c2)CN(C(=O)CCN2CCOCC2)C/C1=C/c1ccc(Cl)c(Cl)c1 | -16.8% (inactive)
30 | COc1cccc(N(C(=O)c2ccco2)c2nc(-c3sc(NC(=O)c4ccco4)nc3C)cs2)c1 | -13.6% (inactive)
31 | C[C@H](CO)N1C[C@H](C)[C@H](CN(C)S(=O)(=O)c2cccc(F)c2)OCc2ccccc2-c2c(n(C)c3ccccc23)C1=O | 7.08% (inactive)
32 | CCOC(=O)Nc1ccc2c(c1)N(C(=O)CCCl)c1ccccc1[S@]2=O | 5.67% (inactive)
33 | COc1ccc(NC(=O)C(Sc2nnc(-c3ccncc3)n2-c2ccccc2C)c2ccccc2)cc1Cl (centres undefined) | 11.8% (inactive)
34 | CC(C)c1ccc(/C=C(\c2nc3ccccc3[nH]2)S(=O)(=O)c2ccccc2)cc1 | 2.37% (inactive)
35 | Cn1nnnc1Sc1ncnc2scc(-c3cccc(C(F)(F)F)c3)c12 | -9.51% (inactive)
36 | O=C(CC1SC(=Nc2cccc3ccccc23)N(Cc2ccccn2)C1=O)Nc1ccccc1Br (centres undefined) | -14.6% (inactive)
37 | CC(=O)c1cccc(-c2csc3ncnc(Sc4nnnn4C)c23)c1 | 5.34% (inactive)
38 | CCCCn1nc(C(=O)Nc2cc(C(F)(F)F)ccc2N2CCOCC2)ccc1=O | -10.9% (inactive)
39 | C=CC[C@H](CC(=O)N(CCO)Cc1ccccc1)C(=O)N[C@@H](COC(=O)[C@H](CC=C)CC(=O)OC(C)(C)C)Cc1c[nH]c2ccccc12 | 8.6% (inactive)
